TRHR agonist: activates the human TRH receptor; activation, % at 2 µM; TRHR cells, calcium flux fluo-8, FDSS agonist mode; 360,000 compounds, 0.18% hits; also: 0% is about no effect
Target sequence (P34981 whole entry, looked up): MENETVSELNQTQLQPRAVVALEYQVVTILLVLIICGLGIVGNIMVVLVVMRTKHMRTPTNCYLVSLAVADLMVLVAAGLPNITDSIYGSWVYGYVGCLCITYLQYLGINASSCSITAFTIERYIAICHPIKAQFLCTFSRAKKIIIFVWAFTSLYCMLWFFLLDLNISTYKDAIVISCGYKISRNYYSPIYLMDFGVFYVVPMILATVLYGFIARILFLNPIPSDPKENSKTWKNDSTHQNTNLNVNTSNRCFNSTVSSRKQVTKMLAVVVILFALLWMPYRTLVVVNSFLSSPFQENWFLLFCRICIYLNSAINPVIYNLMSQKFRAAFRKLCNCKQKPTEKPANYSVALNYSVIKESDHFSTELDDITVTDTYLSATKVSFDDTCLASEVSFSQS
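Read-out: compound-evoked intracellular calcium rise in TRHR cells, fluo-8 dye, kinetic FDSS fluorescence at 1 s/cycle following a 10-cycle baseline. Cells cultured overnight before dye loading (30 min–1.5 h, RT).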
TRHR enhancer: allosteric enhancers of human TRH receptor; P34981; TRHR cells, fluo-8 calcium fluorescence, EC20 TRH enhancement; enhancement, % at 2 µM; 360,000 compounds, 0.66% hits; in the data active = enhancement above about 30%; also: 0% is about no effect
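TRHR-expressing cells loaded with fluo-8 calcium dye were read kinetically (ex 480/em 530) during compound addition, then stimulated with an EC20 of TRH (10 nM final). Enhancement of the Gq-mediated intracellular calcium response was scored.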
D1 antag: blocks dopamine activation of the human D1 receptor; P21728; HEK293 TREx D1 cells, calcium flux, dopamine EC80; stronger effect = lower value; activity change, negative = inhibition, % at 10 µM; 360,000 compounds, 3.2% hits; in the data active = activity change below about -30%; also: % is scaled to controls: 0 for no effect and ±100 for the full control effect
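Calcium flux readout: force-coupled, inducible Hek293 Trex D1 line, cells induced overnight at 30 C with tetracycline, dye-loaded 30–90 min at RT. Antagonism scored against EC80 dopamine challenge given 180 s after compound.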
D1 PAM: human D1 dopamine receptor positive modulation. potentiation, % at 10 µM. 360,000 compounds, 0.036% hits. HEK293 TREx D1 cells, calcium flux, dopamine EC20 potentiation; in the data active = potentiation above about 30%; also: 0% is about no effect
D1 agonist: activates the human D1 dopamine receptor | activation, % at 2 µM | AID 504660 | HEK293 T-REx D1 cells, calcium flux, agonist mode | 360,000 compounds, 1% hits | P21728; also: 0% is about no effect
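Inducible HEK293 T-REx D1 cells, force-coupled to calcium signalling, were plated at 4000 cells/well with tetracycline and held overnight at 30 C. After no-wash calcium dye loading, compound-evoked calcium rise over 180 s flagged agonists.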
* = called active by the depositor; . = no result given; ! = not active in a repeat. An excerpt weighted towards active compounds, which were near 4.6% of everything screened. Rule as the data show it, unless noted: active = activation above about 30%; inactive = the rest.

SMILES	TRHR agonist	TRHR enhancer	D1 antag	D1 PAM	D1 agonist
Fc1ccccc1COc1ccc(Br)cc1CNCC1CCCO1 (stereo not given)	0	-3	-50*	-12	12
COc1ccc(CCNCc2ccccc2N2CCCC2)cc1	-1	-5	10	2	1
COc1cccc(N2CC(NC(=O)/C=C\c3ccc(OC)c(OC)c3)CC2=O)c1 (stereo not given)	0	2	.	0	-2
COc1ccc(S(=O)(=O)N(CCc2ccccc2)CC(=O)Nc2cccc(OC)c2)cc1	0	10	-31*	0	31*
Cc1cc(C)c(S(=O)(=O)c2ccc(Cl)cc2)c(=O)[nH]1	0	6	4	3	2
COc1ccc(C)cc1S(=O)(=O)N1CCc2ccccc2C1	-1	-9	6	-4	2
Cc1c(C(=O)Nc2ccc3nc(N4CCOCC4)sc3c2)oc2ccccc12	-1	4	-43*	-3	2
Cc1nn(CC(=O)c2ccc(Br)s2)c(C)c1[N+](=O)[O-]	3	-6	-5	-2	9
NC(=O)c1ccsc1NC(=O)COC(=O)c1ccc(Cl)c(N)c1	0	-3	-3	-7	14
CC(C)c1ccc(NC(=O)COC(=O)COc2ccccc2)cc1	0	4	7	2	1
COc1cc(OC)cc(C(=O)N2CCN(C(=O)c3ccc(-c4ccccc4)cc3)CC2)c1	0	36*	-1	3	0
C=C(C)CN1CCN(S(=O)(=O)c2ccc(C)c(N(C)S(=O)(=O)c3ccc(C)cc3)c2C)CC1	0	0	-3	-7	4
COc1ccc(C(=O)C2CCCN(Cc3ccc(C#CCCO)cc3)C2)cc1F (stereo not given)	-1	1	-37*	-3	27
Cc1ccccc1C(NC(N)=O)c1ccccc1 (stereo not given)	0	0	11	1	0
N#CN/C(=N\S(=O)(=O)c1ccccc1)c1ccccc1	1	37*	-1	-1	4
Cc1occc1C(=O)N(C)CC1CCCN(CCc2ccccc2F)C1 (stereo not given)	-1	18	-32*	-5	3
Cc1cccn2c(=O)c3cc(C(=O)N4CCN(Cc5ccccc5)CC4)sc3nc12	0	-7	-8	-2	0
O=C(NCc1ccccc1Cl)c1ccc(NC(=O)N2CCCCc3ccccc32)cc1	-1	6	-2	1	3
O=C(CSc1nnnn1-c1ccccc1F)NNC(=O)c1ccco1	1	1	19	-1	5
COc1cccc(C(C(=O)NC2CCCC2)N(Cc2cccnc2)C(=O)Cc2cccs2)c1 (stereo not given)	-2	5	2	3	4
Cc1ccc(C(C)NC(=O)C23CC4CC(CC(C4)C2)C3)cc1 (stereo not given)	0	-1	-1	7	-1
Cc1ccc(C(=O)Nc2nnc(S(=O)(=O)N3CCCCCC3)s2)cc1	0	5	-2	-3	1
CCCCCCCCCCSc1n[nH]c(NC(C)=O)n1	0	0	-41*	-9	0
Cn1nc(C(F)(F)F)c2cc(C(=O)Nc3ccc(Cl)cc3)sc21	1	-3	-18	-2	3
Cc1c(NC(=O)c2cc(-n3cnnc3)ccc2Cl)cccc1-c1nc2ccccc2s1	0	5	-39*	-3	1
SMILES	TRHR agonist	TRHR enhancer	D1 antag	D1 PAM	D1 agonist
COc1ccccc1N=C1SCC(=O)N1Cc1ccco1	0	-5	-14	-3	1
Cc1ccc(-c2cc(NC(=O)c3ccccc3Cl)on2)cc1	3	5	-7	-2	6
Cc1[nH]c2ccccc2c1C(=O)C(=O)N(C)C1CCCCC1	-1	1	-53*	-4	5
O=C(NCCCN1CCCCCC1)c1ccc(CS(=O)(=O)Cc2ccccc2F)o1	0	1	1	4	-1
O=C(c1ccc2c(c1)OCO2)C1CCCN(Cc2cc(F)ccc2-n2cccn2)C1 (stereo not given)	-1	-2	-36*	-10	1
COc1ccc(Oc2c(O)c3ccccc3n(C)c2=O)cc1	0	6	-45*	-2	2
C/C(=N\Nc1ccc(C(=O)O)cc1)c1ccc(Br)cc1	0	0	-9	-6	1
CC(=O)c1ccc(NC(=O)C2CCN(S(=O)(=O)c3cccs3)CC2)cc1	-1	-5	-8	-4	10
O=C(CNC(=O)Cc1ccccc1)NCC(=O)OCC(=O)c1ccc(F)cc1	1	-4	.	1	-1
O=C(NCc1ccc2c(c1)OCO2)c1nc(Cn2cc(Br)cn2)no1	-1	-4	7	-9	3
Cc1ccc(NC(=O)c2sc3nc(-c4ccncc4)ccc3c2N)cc1	-1	-6	-5	14	165*
Fc1ccccc1Nc1n[nH]c(=S)s1	0	0	-13	2	3
Fc1ccc(-c2nc(-c3cccs3)c(-c3cccs3)[nH]2)cc1	1	-7	-9	1	0
O=C(Nc1nc(-c2ccccc2)cs1)c1cccc(S(=O)(=O)N2CCN(Cc3ccccc3)CC2)c1	0	37*	6	8	6
Cc1cc(C)c(-c2csc(NC(=O)/C=C/c3cccs3)n2)c(C)c1	1	-1	-37*	-2	2
COc1ccccc1C(=O)NC(=O)COC(=O)CN1C(=O)NC2(CCCCC2C)C1=O (stereo not given)	0	4	8	0	1
COc1ccc2oc(=O)c(C(=O)N3CCN(C(=O)c4ccccc4)CC3)cc2c1	0	1	2	4	1
O=C(Cc1cccc(C(F)(F)F)c1)Nc1cc(S(=O)(=O)N2CCOCC2)ccc1N1CCCC1	2	-17	-43*	-24	1
O=C(Nc1ccc(Oc2cccnc2)cc1)C1CCN(Cc2cccc(Cl)c2)CC1	1	2	-37*	-12	49*
Clc1ccccc1OCc1nc(-c2ccc(Br)o2)no1	0	-8	-41*	.	11
Cn1cc(Br)c(C(=O)N/N=C/c2cccc(OC3CSC3)c2)n1	0	-2	-30*	2	2
COc1ccc2c(c1)CC(C(=O)NCCN1CCN(c3cccc(Cl)c3)CC1)CO2 (stereo not given)	0	-4	-47*	-2	24
Cn1cc(SCC(=O)Nc2ccc3c(c2)OCCO3)c2ccccc21	-1	-2	-39*	-2	-1

Screens: PubChem, National Center for Advancing Translational Sciences (NCATS)
